In PubChem BioAssay (Tox21):
Inconclusive results are not listed. The source made the active and inactive calls. Unless noted, calls come from the whole dose curve; as a rule, active = well fitted curve in the direction sought with a large enough effect in the repeat runs; inconclusive = weak or mixed curves; inactive = no such curve, though single readings can be large; an effect the other way counts as inactive or inconclusive. Positions of bridges follow the written chain, without caps; N, C: chain ends. Non-standard residues stand in square brackets, D forms with d. Residues, ends and D or L forms follow the SMILES beside them. hArg = N=C(N)NCCCC[C@H](N)C(=O)O; Mpa = O=C(O)CCS

Assays:
[1] = qHTS assay to identify small molecule antagonists of the glucocorticoid receptor (GR) signaling pathway - cell viability counter screen (AID 720693); note: nearly all actives have a fitted effect of over 55% in size
[2] = qHTS assay for identifying genotoxic compounds that show differential cytotoxicity against isogenic chicken DT40 cell lines with known DNA damage response pathways - wild type cell line (AID 743012); note: nearly all actives have a fitted effect of over 60% in size; note: potency is the fitted concentration of half-maximal effect
In short: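 Parental DNA repair-proficient DT40 cells, 300 per well, were pre-incubated ~0.5 h at 37 C/5% CO2, pin-dosed with compounds in DMSO, then incubated 40 h. Viability was read as CellTiter-Glo luminescence after 30 min at room temperature.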

[3] = qHTS assay for identifying genotoxic compounds that show differential cytotoxicity against isogenic chicken DT40 cell lines with known DNA damage response pathways - Rad54/Ku70 mutant cell line (AID 743015); note: nearly all actives have a fitted effect of over 60% in size; note: potency is the fitted concentration of half-maximal effect
[4] = qHTS assay to identify small molecule antagonists of the androgen receptor (AR) signaling pathway - cell viability counter screen (AID 743033; note: nearly all actives have a fitted effect of over 45% in size)
[5] = qHTS assay to identify small molecule antagonists of the androgen receptor (AR) signaling pathway using the MDA cell line - cell viability counter screen (AID 743041; note: nearly all actives have a fitted effect of over 45% in size)
In short: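 Viability counter screen run alongside the AR antagonist reporter: cells seeded 5 h before compound, R1881 added, 16 h incubation at 37C without CO2, fluorescent CellTiter-Fluor signal quantified.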

[6] = qHTS assay to identify small molecule antagonists of the thyroid receptor (TR) signaling pathway - cell viability counter screen (AID 743064); note: nearly all actives have a fitted effect of over 50% in size
In short: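 Fluorescence from CellTiter-Fluor, added after 23.5 h exposure at 37 °C, reported viability of GH3.TRE-Luc cells co-treated with compound and 1 nM T3. Measured in the same wells as the luciferase TR readout.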

[7] = qHTS assay to identify small molecule antagonists of the thyroid receptor (TR) signaling pathway (AID 743065); note: series mostly up to about 70 µM; nearly all actives have a fitted effect of over 55% in size
In short: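 GH3.TRE-Luc rat pituitary cells carrying two TR response elements driving luciferase were plated for 4 h, given compound plus 1 nM T3 (final), and incubated 23.5 h at 37 C. ONE-Glo luminescence measured reporter inhibition; CellTiter-Fluor fluorescence tracked cytotoxicity.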

[8] = tested on: thyroid hormone receptor (rat, GH3 cells); assay: qHTS assay to identify small molecule agonists of the thyroid receptor (TR) signaling pathway (AID 743066; calls by dose curve)
[9] = target: Estrogen receptor (Homo sapiens) (UniProt P03372); assay: qHTS assay to identify small molecule antagonists of the estrogen receptor alpha (ER-alpha) signaling pathway (AID 743069; active = well fitted curve in the direction sought with a large enough effect in the signal ratio in the repeat runs, not every such curve was filed as active; the % refers to the signal ratio)
In short: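 Estradiol-stimulated ER-alpha-UAS-bla HEK293 cells, 18 hr compound exposure at 37C. LiveBLAzer B/G substrate, 2 hr RT, fluorescence read.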

[10] = qHTS assay to identify small molecule antagonists of the estrogen receptor alpha (ER-alpha) signaling pathway - cell viability counter screen (AID 743074; calls by dose curve;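 note: HEK293 cells carrying ER-alpha-UAS-bla reporter stimulated with 17beta-estradiol; nearly all actives have a fitted effect of over 45% in size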)
[11] = target: Estrogen receptor (Homo sapiens) (UniProt P03372); assay: qHTS assay to identify small molecule agonists of the estrogen receptor alpha (ER-alpha) signaling pathway (AID 743075; calls by dose curve)
[12] = qHTS assay to identify small molecule antagonists of the estrogen receptor alpha (ER-alpha) signaling pathway using the BG1 cell line (AID 743080; calls by dose curve;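 note: BG1 cells stimulated with 17beta-estradiol alongside compound; series mostly up to about 70 µM; nearly all actives have a fitted effect of over 25% in size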)
In short: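 Quantitative HTS on the Tox21 10K library: BG1 cells with endogenous ER-alpha and ERE-luciferase reporter, 17beta-estradiol stimulation, 21.5 h compound exposure, luminescence endpoint with parallel fluorescence cytotoxicity counter-read.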

[13] = qHTS assay to identify small molecule antagonists of the estrogen receptor alpha (ER-alpha) signaling pathway using the BG1 cell line - cell viability counter screen (AID 743081);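 note: compound given together with 17beta-estradiol as the ER stimulus; series mostly up to about 70 µM; nearly all actives have a fitted effect of over 45% in size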
[14] = target: Aromatase (Homo sapiens) (UniProt P11511); assay: qHTS assay to identify aromatase inhibitors (AID 743083); note: series mostly up to about 70 µM; nearly all actives have a fitted effect of over 55% in size
[15] = qHTS assay to identify aromatase inhibitors - cell viability counter screen (AID 743084);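 note: cells stimulated with testosterone during compound exposure; nearly all actives have a fitted effect of over 55% in size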
[16] = qHTS assay for identifying genotoxic compounds that show differential cytotoxicity against isogenic chicken DT40 cell lines with known DNA damage response pathways - Rev3 mutant cell line (AID 743014); note: nearly all actives have a fitted effect of over 55% in size
[17] = target: Estrogen receptor (Homo sapiens) (UniProt P03372); assay: qHTS assay to identify small molecule agonists of the estrogen receptor alpha (ER-alpha) signaling pathway using the BG1 cell line (AID 743079); note: nearly all actives have a fitted effect of over 20% in size; note: potency is the fitted concentration of half-maximal effect
[18] = target: Androgen receptor (Homo sapiens) (UniProt P10275); assay: qHTS assay to identify small molecule antagonists of the androgen receptor (AR) signaling pathway (AID 743035; active = well fitted inhibition curve with a large enough effect in the signal ratio in the repeat runs, not every such curve was filed as active; the % refers to the signal ratio)
In short: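 HEK293 cells stably carrying a UAS-driven beta-lactamase reporter (AR-UAS-bla GripTite) were plated for 4 h at 37C, then given compound and the agonist R1881 and incubated 16 h. Reporter activity was read by LiveBLAzer B/G FRET fluorescence after 2 h at room temperature.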

[19] = target: Androgen receptor (Homo sapiens) (UniProt P10275); assay: qHTS assay to identify small molecule agonists of the androgen receptor (AR) signaling pathway (AID 743036; active = well fitted activation curve with a large enough effect in the signal ratio in the repeat runs, with a control signal flat, not every such curve was filed as active; the % refers to the signal ratio)
In short: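 Fluorescence from a beta-lactamase FRET substrate served as read-out in AR-UAS-bla GripTite HEK293 cells. Cells were treated with DMSO-dissolved compounds for 16 h at 37C, then with LiveBLAzer B/G substrate for 2 h at room temperature.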

[20] = target: Androgen receptor (Homo sapiens) (UniProt P10275); assay: qHTS assay to identify small molecule agonists of the androgen receptor (AR) signaling pathway using the MDA cell line (AID 743040; note: nearly all actives have a fitted effect of over 20% in size; note: potency is the fitted concentration of half-maximal effect)
In short: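 Luminescence from ONE-Glo, read after 30 min at room temperature, reflects MMTV-driven luciferase in MDA-kb2 cells (AR- and GR-responsive). Treatment lasted 16 h at 37C, 0% CO2.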

Measured: Potency

Chain of Androgen receptor (Homo sapiens) (P10275 whole entry, looked up): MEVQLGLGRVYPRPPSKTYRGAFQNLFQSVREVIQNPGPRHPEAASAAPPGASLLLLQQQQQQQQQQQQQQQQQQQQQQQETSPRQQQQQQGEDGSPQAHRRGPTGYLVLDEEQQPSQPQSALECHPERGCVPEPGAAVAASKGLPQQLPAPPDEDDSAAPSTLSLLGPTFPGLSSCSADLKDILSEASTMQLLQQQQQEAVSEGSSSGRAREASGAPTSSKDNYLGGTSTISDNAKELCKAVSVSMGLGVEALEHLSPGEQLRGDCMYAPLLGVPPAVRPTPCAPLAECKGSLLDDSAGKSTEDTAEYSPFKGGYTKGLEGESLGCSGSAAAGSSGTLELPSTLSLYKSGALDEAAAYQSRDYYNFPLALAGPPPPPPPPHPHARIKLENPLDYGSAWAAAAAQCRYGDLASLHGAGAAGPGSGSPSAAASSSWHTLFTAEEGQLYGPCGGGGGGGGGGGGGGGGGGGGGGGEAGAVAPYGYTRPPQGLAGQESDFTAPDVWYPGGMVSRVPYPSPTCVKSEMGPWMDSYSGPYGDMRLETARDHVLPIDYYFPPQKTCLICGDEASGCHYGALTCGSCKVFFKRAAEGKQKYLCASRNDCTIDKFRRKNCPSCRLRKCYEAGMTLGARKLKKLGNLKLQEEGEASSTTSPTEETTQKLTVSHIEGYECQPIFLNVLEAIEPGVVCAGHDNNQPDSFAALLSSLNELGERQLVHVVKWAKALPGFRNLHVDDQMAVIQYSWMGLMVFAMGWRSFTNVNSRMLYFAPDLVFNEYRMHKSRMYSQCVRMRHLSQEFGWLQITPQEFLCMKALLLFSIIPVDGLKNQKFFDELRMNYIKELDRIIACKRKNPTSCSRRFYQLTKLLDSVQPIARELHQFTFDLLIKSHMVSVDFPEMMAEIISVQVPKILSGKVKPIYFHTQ
Chain of Estrogen receptor (Homo sapiens) (P03372 whole entry, looked up): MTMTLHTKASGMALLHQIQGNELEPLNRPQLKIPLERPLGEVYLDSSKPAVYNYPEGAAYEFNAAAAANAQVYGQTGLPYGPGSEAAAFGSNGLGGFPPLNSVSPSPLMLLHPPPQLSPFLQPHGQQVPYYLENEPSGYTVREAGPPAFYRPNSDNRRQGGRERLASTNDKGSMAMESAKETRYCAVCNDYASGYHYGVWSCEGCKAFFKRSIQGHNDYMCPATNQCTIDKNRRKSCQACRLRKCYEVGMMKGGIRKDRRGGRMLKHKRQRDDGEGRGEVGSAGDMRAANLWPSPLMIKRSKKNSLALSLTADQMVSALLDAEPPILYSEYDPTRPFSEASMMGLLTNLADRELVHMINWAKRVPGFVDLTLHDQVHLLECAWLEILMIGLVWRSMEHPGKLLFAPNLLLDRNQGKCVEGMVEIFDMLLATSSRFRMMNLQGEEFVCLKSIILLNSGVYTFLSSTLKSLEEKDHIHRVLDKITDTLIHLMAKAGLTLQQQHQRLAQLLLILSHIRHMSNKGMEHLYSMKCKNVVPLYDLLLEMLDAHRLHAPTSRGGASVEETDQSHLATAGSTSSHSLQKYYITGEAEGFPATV
Chain of Aromatase (Homo sapiens) (P11511 whole entry, looked up): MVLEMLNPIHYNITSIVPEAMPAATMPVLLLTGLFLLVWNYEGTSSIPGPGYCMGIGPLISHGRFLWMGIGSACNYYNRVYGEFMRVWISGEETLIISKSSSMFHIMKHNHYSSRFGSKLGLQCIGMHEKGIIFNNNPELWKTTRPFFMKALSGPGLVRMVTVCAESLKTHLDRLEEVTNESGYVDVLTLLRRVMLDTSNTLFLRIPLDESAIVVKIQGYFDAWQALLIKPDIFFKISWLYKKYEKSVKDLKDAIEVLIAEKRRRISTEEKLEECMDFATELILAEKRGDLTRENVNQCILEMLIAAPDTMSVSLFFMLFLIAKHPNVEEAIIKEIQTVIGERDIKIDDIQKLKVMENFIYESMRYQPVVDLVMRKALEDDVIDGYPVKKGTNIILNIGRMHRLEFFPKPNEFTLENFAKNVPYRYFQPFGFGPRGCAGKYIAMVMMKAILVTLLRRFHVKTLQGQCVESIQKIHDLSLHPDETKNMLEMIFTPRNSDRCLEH

CCCc1ccc(O)cc1
not listed: [16] | [17] | [18] | [19] | [20]
inactive: all other assays above

C[C@@H](O)C(=O)O
active: [17] 48 µM
not listed: [3] | [4] | [18] | [19] | [20]
inactive: all other assays above

N[C@@H](CSCCCO)C(=O)O
active: [20] 33.5 µM
not listed: [16]
inactive: all other assays above

C/C(CC(C)C)=N\O
not listed: [16] | [18] | [19] | [20]
inactive: all other assays above

CN(C)CC/C=C1/c2ccccc2COc2ccc(CC(=O)O)cc21
inactive: [1] | [2] | [3] | [4] | [5] | [6] | [7] | [8] | [10] | [13]

CC(C)OC(=O)CCC(=O)OC(C)C
not listed: [9] | [11] | [12] | [16] | [17] | [18] | [19] | [20]
inactive: all other assays above

CCCC(=O)Nc1ccc(OCC(O)CNC(C)C)c(C(C)=O)c1 (stereo unspecified)
not listed: [6] | [7] | [8] | [16] | [18] | [19] | [20]
inactive: all other assays above

CCOCCOCC
not listed: [5] | [16] | [18] | [19] | [20]
inactive: all other assays above

C=CC(=O)OCC1CCCO1 (stereo unspecified)
not listed: [3] | [8] | [10] | [18] | [19] | [20]
inactive: all other assays above

C#CCN[C@@H]1CCc2ccccc21
not listed: [3] | [4] | [6]
inactive: all other assays above

CC(=O)OCC(=O)Nc1cc(C#N)cc(NC(=O)COC(C)=O)c1Cl
not listed: [13] | [16] | [18] | [19] | [20]
inactive: all other assays above

CC(C)CCOC(=O)c1ccccc1
not listed: [3] | [9] | [11] | [12] | [17] | [18] | [19] | [20]
inactive: all other assays above

Fc1ccccc1
not listed: [16] | [18] | [19] | [20]
inactive: all other assays above

CC/C=C\CCOC(=O)c1ccccc1O
not listed: [16] | [18] | [19] | [20]
inactive: all other assays above

O=C(O)c1cc2ccccc2nc1C(=O)O
not listed: [16] | [17] | [18] | [19] | [20]
inactive: all other assays above

CCCCCC(C)O (stereo unspecified)
not listed: [5] | [16] | [18] | [19] | [20]
inactive: all other assays above

CC1(C)Oc2ccc(C#N)cc2[C@@H](N2CCCC2=O)[C@@H]1O
not listed: [4] | [16] | [18] | [19] | [20]
inactive: all other assays above

CC/C(C)=N\O[Si](C)(O/N=C(\C)CC)O/N=C(\C)CC
not listed: [3] | [5] | [16] | [18] | [19] | [20]
inactive: all other assays above

CCCCOC(=O)[C@H](C)O
not listed: [2] | [18] | [19] | [20]
inactive: all other assays above

C=CCOC(=O)CCCCCC
not listed: [2] | [7] | [8] | [9] | [11] | [12] | [17] | [19]
inactive: all other assays above

Cc1cc(-c2ccccc2)nnc1NCCN1CCOCC1
not listed: [3] | [16] | [17] | [18] | [19] | [20]
inactive: all other assays above

Nc1nnnn1-c1ccccc1
not listed: [3] | [16] | [18] | [19] | [20]
inactive: all other assays above

CCCCCCCCCOC(=O)CCCCC(=O)OCCCCCCC
inactive: [1] | [2] | [3] | [4] | [6] | [10] | [13] | [14] | [15]

CC(=O)CCc1ccc(OC(C)=O)cc1
not listed: [5] | [16] | [18] | [19] | [20]
inactive: all other assays above

CCC/C=C(\C=O)CC
not listed: [4] | [16] | [18] | [19] | [20]
inactive: all other assays above

O=C=NCC1CCCC(CN=C=O)C1 (stereo unspecified)
not listed: [4] | [16] | [18] | [19] | [20]
inactive: all other assays above

CC1CCc2c(N3CCC(O)CC3)c(F)cc3c(=O)c(C(=O)O)cn1c23 (stereo unspecified)
active: [2] 26.6 µM
not listed: [3] | [9] | [16] | [18] | [19] | [20]
inactive: all other assays above

CC(C)COC(=O)c1ccccc1
not listed: [3] | [14] | [16] | [17] | [19]
inactive: all other assays above

Nc1nc(-c2ccccc2)c(Br)c(=O)[nH]1
not listed: [3] | [7] | [8] | [16] | [18] | [19]
inactive: all other assays above

Cc1ncc([N+](=O)[O-])n1CC(C)O (stereo unspecified)
not listed: [4] | [16] | [18] | [19] | [20]
inactive: all other assays above

CCC(=O)c1c(O)cc(O)cc1O
not listed: [4] | [16] | [19]
inactive: all other assays above

O=C(O)CCCCCC(=O)O
not listed: [5] | [16] | [18] | [19] | [20]
inactive: all other assays above

CC(=O)Nc1ccc(OC(=O)c2ccccc2OC(C)=O)cc1
not listed: [4] | [9] | [16] | [18] | [19] | [20]
inactive: all other assays above

N#CCC(=O)NN
not listed: [5] | [16] | [18] | [19] | [20]
inactive: all other assays above

O/N=C/C=N/O
inactive: [1] | [2] | [3] | [5] | [6] | [7] | [8] | [10] | [13] | [14] | [15]

Cc1ccccc1C(N)=O
not listed: [5] | [16] | [18] | [19] | [20]
inactive: all other assays above

NC(=O)[C@@H]1CSSCCC(=O)N[C@@H](CCCCN=C(N)N)C(=O)NCC(=O)N[C@@H](CC(=O)O)C(=O)N[C@@H](Cc2c[nH]c3ccccc23)C(=O)N2CCC[C@H]2C(=O)N1 ([Mpa][hArg]GDWPC-NH2; disulfide 1-7)
not listed: [4] | [11] | [16] | [17] | [18] | [19] | [20]
inactive: all other assays above

CC(C)NCC(O)c1ccc2ccccc2c1 (stereo unspecified)
active: [2] 15 µM
inactive: [1] | [5] | [6] | [7] | [8] | [10] | [13] | [14] | [15]

CCOC(CN1CCN(CC(C)C(=O)c2ccccc2)CC1)c1ccccc1 (stereo unspecified)
active: [2] 10.6 µM | [3] 18.8 µM
inactive: [1] | [4] | [8] | [10] | [13] | [15]

C=CCSSCCC
not listed: [2] | [9] | [18] | [19] | [20]
inactive: all other assays above
